Experimental data from PubChem BioAssay (NCI).
“And” between values parts separate entries of the source, which are not always exact repeats. Equal entries are not always repeated. This is part of a sample that, as a whole, favours compounds with a hit. Of some 83,000 tested, about 20% had one in any assay.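 Cells were grown in 96-well plates and exposed to the test compound at a single concentration for 48 hours; results are reported as percent growth, with values below 10 considered active.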 Unmarked numbers belong to inactive results. The source made the active and inactive calls.

The compounds below were run on MDA-MB-468 breast (assay: NCI-60 one-dose screen, 48 h (100 = growth as untreated, 0 = no growth, -100 = all killed)). Conditions: 10 µM unless noted.

SMILES	growth
CCCS(=O)(=O)Nc1ccc(F)c(C(=O)c2c[nH]c3ncc(-c4ccc(OCCCC5CCCCN5)nc4)cc23)c1F (stereo not given)	69.6%
CCOc1cccc(/C=N/NC(=O)c2ccc(Nc3ccnc(C(F)(F)F)c3)cc2)c1O	-20.9% (active)
Cn1c(=O)c2[nH]c(SC/C(=N/O)c3ccc(Br)cc3)nc2n(C)c1=O	47.1%
Cc1ccc(NC2=C(Cl)C(=O)c3nc(C)ccc3C2=O)c(C)c1	-70.2% (active)
NC(=N\N=C/c1ccc(Cl)cc1Cl)/C(N)=N\N=C/c1ccc(Cl)cc1Cl	62.8%
Cc1ccc(C(=O)Nc2ccccc2N)cc1	79.1%
CC1CC(C)/C(=N/NC(N)=O)C(C(O)CC2CCC(=O)NC2=O)C1 (stereo not given)	46.9%
CCCCC1COc2cccc3c2N1C=C/C3=C\C(=O)n1ccc2ccccc21 (stereo not given)	12.3%
NC(Cc1ccc(O)c([N+](=O)[O-])c1)C(=O)O (stereo not given)	101%
Clc1ccc2nc3nc4ccc[nH]c4cc3c2c1	-31.5% (active)
c1ccc(-c2ccc3c(c2)C2(CCNCC2)CN3)cc1	106%
Clc1cccc(Cl)c1C1CSc2ccccc2N=C1c1ccccc1 (stereo not given)	80.3%
COc1cc(C(=O)c2cnc(-c3cccc4[nH]ccc34)[nH]2)cc(OC)c1OC	-2.51% (active)
CN1CCN(C(=O)c2ccc(NC(=O)c3cc4c(nn3)NCCN4Cc3cc(Cl)ccc3Cl)cc2)CC1	60.9%
NC(CSC(c1ccccc1)(c1ccccc1)c1ccc(F)cc1)C(=O)O (stereo not given)	-41% (active)
CC1=CC2OC34COC3CC(OC(=O)C(F)(F)F)C4(C)C2(C)CC1 (stereo not given)	87.5%
COC(=O)[C@@H](NC(=O)[C@@H](OC)[C@@H]1Cc2cc3cc(OC4CC(OC5CC(O)C(O)C(C)O5)C(O)C(C)O4)c(C)c(O)c3c(O)c2C(=O)[C@H]1OC1CC(OC2CC(OC3CC(C)(O)C(O)C(C)O3)C(O)C(C)O2)C(O)C(C)O1)C(C)C (stereo not given in full)	-3.89% (active)
FC(F)(F)c1cc(Nc2ccc3cc(OCCCN4CCOCC4)ccc3n2)ccc1Cl	31.1%
C=C1NC(=O)C(C(C)CC)NC(=O)C2CSCC(NC(=O)CCC(=O)O)C(=O)NC(Cc3ccccc3)C(=O)NC(C)C(=O)NC(CC(C)CC)C(=O)NC(C(=O)NC(Cc3ccccc3)C(=O)N3CCCC3C(=O)N2)C(C)OC(=O)C(CO)NC(=O)C(C(O)COC)N(C)C(=O)C(C(C)C)NC(=O)C(CC(C)CC)NC1=O (stereo not given)	0.0436% [6 µM] (active)
CCCCCc1c(C)[nH]c(/C=C2\N=C(c3ccc[nH]3)C=C2Oc2ccccc2)c1C	-59.3% [100 µM] (active)

SMILES	growth
Cc1nc(Nc2ccc(N)cc2)c2ccccc2n1	86.9%
COc1ccc(-c2cc(-c3cccc(Cl)c3)c(C#N)c(=O)[nH]2)c(OC)c1	113%
COc1ccc(CN2C(=O)/C(=C\c3cc(OC)c(OC)c(OC)c3)c3cc(OC)ccc32)cc1	14%
C#CCOc1ccc2nc(CCl)c(Cl)c(Nc3cccc(C(F)(F)F)c3)c2c1	10.3%
Nc1nc(N)c(N)c(Nc2ccc(CCO)cc2)n1	92.8%
CC(=O)N1CC(=O)NC1=S	95.9%
C[C@@H](c1ccc2c(c1)[nH]c1ccc(Cl)cc12)c1nc2ccccc2[nH]1	-3.2% (active)
C=CCn1cc(-c2nc3ccccc3s2)c2cc(-c3ccc4c5c(cccc35)C(=O)N(CCO)C4=O)ccc21	96%
O=C1c2ccccc2C(=O)c2c(NCCN=Cc3ccccc3O)cccc21	43.8%
COc1cccc(/C=C\C(=O)c2ccccc2)c1	69.4%
Nc1c(C(=O)Nc2ccccn2)sc2nc3c(cc12)CCCC3	43.8%
COc1ccc(C(=O)OC2C(OC3C(O)COC(O[C@H]4C[C@H]5[C@@H]6CC=C7C[C@@H](O)CC[C@]7(C)[C@H]6CC[C@]5(C)[C@H]4[C@H](C)C(=O)CCC(C)C)C3OC(N)=O)OCC(O)C2O)cc1 (stereo not given in full)	-24.5% (active)
COC(=O)c1c2c(c(C)[n+]([O-])c1C)C(=O)C(NCc1ccc(F)cc1)=CC2=O	-9.79% (active)
COC(=O)C(C(=O)OC)C(Br)C(Br)C(Br)c1ccccc1 (stereo not given)	36.7%
NNc1ccc2ccccc2c1	83.7% and 88.7%
Cc1cccc(N2CCN(CC(O)COc3ccc(Cl)cc3)CC2)c1 (stereo not given)	107%
CC(=O)c1cc(C)c(OC(=O)c2ccccc2)c(C)c1	94%
COc1ccc(/C=C/C(C)=N/OCC(=O)O)cc1	95.6%
CCN1C(=O)N(CC)C2C1NC(=S)N2/N=C/c1ccc(OC)cc1 (stereo not given)	26.8%
CN(C)C/C=C/C(=O)Nc1cc2c(Nc3cccc(Cl)c3F)ncnc2cc1OCCOC(F)F	-44.6% (active)
